# Assay results reported in PubChem BioAssay AID2284385 (EPA ToxCast).
# Calls of active or inactive are those of the source. The calls were made as follows: active = hit-call score of the fitted dose curve at least 0.9, where 1 is the maximum; inactive = score below 0.9.
# Target: human Peroxisome proliferator-activated Receptor alpha (PPARa), PPARA (gene 5465) (UniProt Q07869)
# Test: ERF_TW_NR_COA_hPPARA: Eurofins (ERF) Nuclear Receptor (NR) Functional Coactivator Assay for human Peroxisome proliferator-activated Receptor alpha (PPARa) Agonism & Antagonism, conducted at Taiwan lab site
# Procedure: ERF_TW_NR_COA_hPPARA is a biochemical, single-readout assay that uses extracted gene-proteins in a cell-free assay. Measurements were taken 3 hours after chemical dosing in a 96-well plate. See PPARalpha Human NHR Functional Agonist Coactivator Assay, Panlabs.ERF_TW_NR_COA_hPPARA is an assay component calculated from the ERF_TW_NR_COA_hPPARA assay. It is designed to measure FRET using a type of binding reporter as detected by fluorescence intensity of GW7647 with fluorimetry technology.Data from the assay component ERF_TW_NR_COA_hPPARA was analyzed at the assay endpoint, ERF_TW_NR_COA_hPPARA, in the positive analysis fitting direction relative to DMSO as the negative control and baseline of activity. Using a type of binding reporter, gain-of-signal activity can be used to understand changes in binding as they relate to gene PPARA. To generalize the intended target to other relatable targets, this assay endpoint is annotated to the nuclear receptor intended target family, where the subfamily is non-steroidal.
# Human recombinant peroxisome proliferators-activated receptor alpha (PPARA, PPARa, PPAR-alpha) hPPAR, NR1C1) receptors expressed in insect are used. Test compound and/or vehicle is incubated with the 2.5 nM receptors and binding buffer in modified kit buffer pH 7.4 for 3 hours at RT. Determination of the amount of complex formed is read microplate reader (excitation:337 nm, emission: 520/490 nm). Test compound-induced increase fluorescence by 50 percent or more (>/=50%) relative to the 1 uM GW7647 response indicates possible PPARa receptor agonist activity. Test compound-induced inhibition of 20 nM GW7647-induced fluorescence response by 50 percent or more (>/=50%) indicates receptor antagonist activity.
# Sequence of human Peroxisome proliferator-activated Receptor alpha (PPARa), PPARA (gene 5465) (Q07869 whole entry, looked up): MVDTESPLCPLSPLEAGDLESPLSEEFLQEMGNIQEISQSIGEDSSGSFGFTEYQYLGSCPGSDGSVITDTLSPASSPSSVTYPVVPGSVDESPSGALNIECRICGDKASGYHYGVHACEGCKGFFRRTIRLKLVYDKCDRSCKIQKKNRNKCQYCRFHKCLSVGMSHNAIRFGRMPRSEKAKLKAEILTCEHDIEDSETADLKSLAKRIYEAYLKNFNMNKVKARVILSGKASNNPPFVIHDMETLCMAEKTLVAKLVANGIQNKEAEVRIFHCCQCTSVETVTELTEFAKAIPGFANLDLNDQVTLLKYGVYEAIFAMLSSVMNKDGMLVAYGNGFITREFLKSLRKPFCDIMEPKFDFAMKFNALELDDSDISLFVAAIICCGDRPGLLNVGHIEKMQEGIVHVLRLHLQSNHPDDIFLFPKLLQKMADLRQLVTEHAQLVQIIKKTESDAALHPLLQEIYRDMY
Structure (SMILES),AC50,outcome
O=C(O)C(F)(F)C(F)(F)C(F)(F)C(F)(F)C(F)(F)C(F)(F)C(F)F,31.1 µM (active),–
O=C(O)C(F)(F)C(F)(F)C(F)(F)C(F)(F)C(F)(F)C(F)(F)C(F)(F)C(F)(F)Cl,–,inactive
O=C(O)CCC(F)(F)C(F)(F)C(F)(F)F,–,inactive
CN(CCOc1ccc(CC2SC(=O)NC2=O)cc1)c1ccccn1 (configuration not stated),–,inactive
O=C(Cl)C(F)(F)C(F)(F)C(F)(F)C(F)(F)C(F)(F)C(F)(F)F,31.6 µM (active),–
CC(C)(Oc1ccc(C(=O)c2ccc(Cl)cc2)cc1)C(=O)O,15.7 µM (active),–
O=C(CC(=O)C(F)(F)C(F)(F)C(F)(F)F)c1cccs1,–,inactive
